Several values for one entry are separate records, joined by “and”; a condition that tells them apart may be missing. Equal entries are not always repeated. The whole screen tested about 16,000 compounds, of which about 5,100 (32%) were called active. Not shown: some 25% with an inconclusive outcome. Some of the results follow. Values without a mark were called inactive. The call rests on the fitted dose curve; in most records, active means well fitted curve in the direction sought with a large enough effect; inconclusive means small, poorly fitted or top-dose-only effect, or effect the other way; inactive means no such curve, though single readings can be large or run the other way.
On the % scale 0 is the no-effect control and ±100 the full control effect.

Chain of Cytochrome P450 3A4 (Homo sapiens) (P08684 whole entry, looked up): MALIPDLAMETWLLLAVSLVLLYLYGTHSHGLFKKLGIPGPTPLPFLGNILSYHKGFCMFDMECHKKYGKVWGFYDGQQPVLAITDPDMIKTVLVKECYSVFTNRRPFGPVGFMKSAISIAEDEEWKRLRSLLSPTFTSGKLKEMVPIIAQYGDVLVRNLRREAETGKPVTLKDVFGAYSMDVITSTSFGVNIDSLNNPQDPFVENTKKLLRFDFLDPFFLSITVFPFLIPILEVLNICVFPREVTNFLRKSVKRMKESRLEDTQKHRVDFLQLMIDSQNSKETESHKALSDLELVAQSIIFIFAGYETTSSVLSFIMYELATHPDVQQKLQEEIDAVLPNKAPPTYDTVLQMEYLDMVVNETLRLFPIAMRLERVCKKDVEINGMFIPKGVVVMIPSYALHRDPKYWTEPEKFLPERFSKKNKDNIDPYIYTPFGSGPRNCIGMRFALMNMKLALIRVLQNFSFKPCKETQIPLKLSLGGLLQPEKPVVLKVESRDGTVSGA

This test concerns the target Cytochrome P450 3A4 (Homo sapiens) (UniProt P08684). In words: Cytochrome panel assay with activity outcomes. As to conditions: recombinant CYP, pro-luciferin dealkylation, luminescence, p450-cyp3a4; series mostly up to 57.1 µM; activity, negative = inhibition: at the top concentration. On the procedure:
The P450 gene superfamily is involved in the metabolism and clearance of xenobiotics. This assay used various human CYP P450 isozymes to measure the dealkylation of various pro-luciferin substrates to luciferin. The luciferin is then measured by luminescence after the addition of a luciferase detection reagent. Pro-luciferin substrate concentration in the assay was equal to its KM for its CYP P450 isozyme. Inhibitors and some substrates limit the production of luciferin, and decrease measured luminescence.
NCGC Assay Protocol Summary:
1, Reagent, 2 uL, Isozyme and Pro-Luciferin
2, Library compounds, 23 nl, 40 uM to 0.24 nM dilution series
3, Controls, 23 nl, Isozyme specific inhibitor
4, Reagent, 2 uL, NADPH regeneration solution
5, Incubation time, 60 min, Isozyme specific temperature
6, Reagent, 4ul, Detection reagent
7, Incubation time, 20 min, Isozyme specific temperature
8, Detection, 1 sec, ViewLux luminescent read
The luciferase-based P450-GloTM Screening Systems were obtained from Promega (Madison, WI) for CYP 1A2 (V9770), CYP 2C9 (V9790), CYP2 C19 (V9880), CYP 2D6 (V9890), and CYP 3A4 Luciferin-PPXE (V9910) and were adapted for 1,536-well microplates and an automated protocol. The control compounds furafylline for 1A2 (F124), sulfaphenazole for CYP 2C9 (S0758), ketoconazole for CYP 2C19 (K1003), quinidine for 2D6 (Q3625), and ketoconazole for 3A4 (K1003) were purchased from Sigma Aldrich (St. Louis, MO). Recombinant P450 enzymes were obtained from baculovirus constructs expressed in insect cells (BD/Gentest).
Medium-binding white solid Kalypsys plates used. Mixtures kept on ice. 1A2: 10 nM 1A2, 100 uM Luc-ME, 100 mM KPO4; 2C9: 10 nM 2C9, 100 uM Luc-H, 25 mM KPO4; 2C19: 5 nM 2C19, 10 uM Luc-H EGE, 50 mM KPO4; 2D6: 5 nM 2D6, 30 uM Luc-ME EGE, 100 mM KPO4; 3A4: 10 nM, 25 uM Luc-PPXE. All amounts are reflected in their final concentration, working concentration is 2x.
NADPH regeneration solution: 1.3 mM NADP+, 3.3 mM glucose-6-phosphate, 3.3 mM MgCl2, 0.4 U/mL glucose-6-phosphate dehydrogenase for all isozymes, 200 mM KPO4 for 3A4. Mixture prepared at RT but kept on ice during automated run.
RT incubation in auxilliary plate hotel for 1A2, 2D6, and 3A4; 37C for 2C9 and 2C19.
Keywords: P450, CYP1A2, CYP2C19, CYP2C9, CYP2D6, CYP3A4, Luciferase, MLSMR, MLSCN, NIH Roadmap, qHTS, NCGC
As to `C[N+]1(C)[C@@H]2CC[C@H]1CC(OC(=O)c1c[nH]c3ccccc13)C2` (stereo not given in full), the concentration at half-maximal activity (AC50) is 7.94 µM (active).

For the molecule `CC[C@H]1C(=O)OC[C@H]1Cc1cncn1C`, the AC50 is 10 µM (active) and 3.16 µM (active).

`O=C(CN1CCCCC1)Nc1ccc(Br)cc1C(=O)c1ccccc1Cl`: the “activity, negative = inhibition” value is -0.765% [at 2.29 µM].

In the case of `Cn1c(=O)c2[nH]cnc2n(C)c1=O.[CH2-][C@H](Cc1cccc2cc(C(=O)O)c(=O)oc12)OC.[Hg].[OH-]`, the activity, negative = inhibition is 12.4% [at 11.4 µM].

On to `O=S1(=O)N(CCN2CC=C(c3c[nH]c4cc(F)ccc34)CC2)c2cccc3c2N1CCC3`, for which the AC50 is 5.01 µM (active).

`C[N+]1(C)[C@@H]2CC(OC(=O)[C@@H](CO)c3ccccc3)C[C@@H]1[C@H]1O[C@H]12` (stereo not given in full): the “activity, negative = inhibition” value is 2.59% [at 11.4 µM].

In the case of `Cc1nc(N)sc1CCN`, the “activity, negative = inhibition” value was -5.83%.

For the molecule `CCCCn1c(N)c(C(=O)NCc2cccs2)c2nc3ccccc3nc21`, the activity, negative = inhibition is -29.4% [at 2.29 µM].

Turning to `CCn1cnc2c(Nc3cccc(Cl)c3)nc(N[C@@H]3CCCC[C@H]3N)nc21`, the AC50 was 12.6 µM (active).

For the molecule `O=C(Nc1ccc(Cl)cc1)Nc1nccs1`, the activity, negative = inhibition was -2.97% [at 2.29 µM].

Take `CSC([N-]/N=C/c1cccc(C)n1)=[S]=[Cu].CS[C@H]([S-])[N-]/N=C/c1cccc(C)n1`: the concentration at half-maximal activity (AC50) is 3.98 µM (active).

Regarding `O=C(O)[C@@H]1C[C@H]1[C@@H](NP(=O)(c1ccccc1)c1ccccc1)c1ccccc1`, the “activity, negative = inhibition” value is -0.397%.

Take `C[C@H](N)[C@H](O)c1ccc(O)c(O)c1`: the activity, negative = inhibition entry is “inactive”.

Take `Nc1nnnn1CCO`: the activity, negative = inhibition is -6.3% [at 11.4 µM].

For `CS(=O)(=O)N1CCCC(C(=O)N2CCC3(CC2)OCCO3)C1` (stereo not given), the “activity, negative = inhibition” value is 1.72% [at 2.29 µM].

For `C[N+]1([O-])[C@@H]2CC[C@H]1CC(OC(=O)[C@@H](CO)c1ccccc1)C2` (stereo not given in full), the activity, negative = inhibition entry is “inactive”.

As for `CC(=O)N1CC[N+](C)(C)CC1`, the “activity, negative = inhibition” value was -9.17%.

On to `CC(=NCc1ccco1)c1c(O)n(-c2ccccc2)c(=O)[nH]c1=O`, for which the “activity, negative = inhibition” value was 11.3%.

With `CCN=C=NCCCN(C)C`, the activity, negative = inhibition was 0.783% [at 11.4 µM].

Take `CC(C)CCn1c(N)c(C(=O)NCc2cccs2)c2nc3ccccc3nc21`: the activity, negative = inhibition was -19.7% [at 2.29 µM].

`COc1ccc2cc1Oc1ccc(cc1)C[C@H]1c3cc(c(OC)cc3CCN1C)Oc1c(OC)c(OC)cc3c1[C@@H](C2)N(C)CC3`: the “activity, negative = inhibition” value is -2.4% [at 11.4 µM].

On to `CC(C)[N+](C)(CCC(C(N)=O)(c1ccccc1)c1ccccc1)C(C)C`, for which the activity, negative = inhibition was -24.2% [at 25.6 µM].

Take `O=C(Cc1ccc(Cl)c(Cl)c1)N1CCCC[C@H]1CN1CCCC1`: the AC50 is 15.8 µM (active) and 7.94 µM (active).

Turning to `C=CCn1c(O)c(C(C)=NCCCN2CCOCC2)c(=O)[nH]c1=O`, the “activity, negative = inhibition” value is 23.7%.

Turning to `COc1ccc2[nH]c3c(c2c1)CCNC3`, the activity, negative = inhibition result is “inactive”.

As to `Oc1ccc(-c2nc(-c3ccc(F)cc3)c(-c3ccncc3)[nH]2)cc1`, the AC50 was 0.501 µM (active).

`Cn1c(=O)c2[nH]cnc2n(C)c1=O`: the activity, negative = inhibition was 1.14% [at 25.6 µM].

As to `CC(C)c1c(CN(C)[C@@H](C)Cc2ccccc2)n(C)n(-c2ccccc2)c1=O`, the AC50 is 3.98 µM (active).

On to `CCC1(CC)C(=O)C=CNC1=O`, for which the “activity, negative = inhibition” value was -11.7% [at 25.6 µM].

Take `O=C(CCN1CC2CCC(CC2)C1)c1cccs1`: the “activity, negative = inhibition” value is -19.3% [at 11.4 µM].

As for `O=P(Nc1c(Cl)cccc1Cl)(c1ccccc1)c1nc2c(s1)CCCC2` (stereo not given), the AC50 is 11.2 µM (active).

With `CCC1=C(C[C@H]2NCCc3ccccc32)C[C@@H]2c3cc(OC)c(OC)cc3CCN2C1`, the activity, negative = inhibition is -26.3% [at 11.4 µM].

For `Cc1nc(-c2ccc(-c3ccc(C(=O)N4CCc5cc6c(cc54)C4(CCN(C)CC4)CO6)cc3)c(C)c2)no1`, the “activity, negative = inhibition” value is -15.2%.

For the molecule `N[C@H](C(=O)O)c1cc(=O)[nH]o1`, the “activity, negative = inhibition” value is -5.66%.

For the molecule `C[C@@H]1O[C@@H](O[C@H]2C[C@@H](O)[C@@]3(CO)[C@H]4[C@H](O)C[C@]5(C)[C@@H](C6=CC(=O)OC6)CC[C@]5(O)[C@H]4CC[C@@]3(O)C2)[C@@H](O)[C@H](O)[C@H]1O`, the activity, negative = inhibition is 10.6% [at 11.4 µM].

`Cc1cccc(N2C(=O)NC(=O)/C(=C\c3cnn(-c4ccccc4)c3)C2=O)c1`: the activity, negative = inhibition was 8.31% [at 2.29 µM].

Take `COc1cc(CCN)ccc1O`: the “activity, negative = inhibition” value was -4.42%.

As for `Cc1ccc2cc3cc(C(=O)N4CCC5(CC4)OCCO5)oc3nc2c1`, the “activity, negative = inhibition” value was -25.1%.

As to `CCC/C=C(\CCC)C(NP(=O)(c1ccccc1)c1ccccc1)c1ccccc1` (stereo not given), the AC50 is 6.31 µM (active).

Turning to `CCN1C[C@@]2(COC)[C@H]3[C@@H](OC)[C@H]4C1[C@@]3([C@H](OC)C[C@@H]2O)[C@H]1C[C@@]2(O)[C@@H](OC(=O)c3ccccc3)[C@@H]1[C@@]4(OC(C)=O)[C@H](O)[C@@H]2OC`, the “activity, negative = inhibition” value was -14.5% [at 25.6 µM].

Turning to `COc1cc(CCN)c(OC)c(OC)c1`, the “activity, negative = inhibition” value was -5.19% [at 11.4 µM].

Regarding `Cn1c(O)c(C(c2ccccn2)c2c(O)n(C)c(=S)[nH]c2=O)c(=O)[nH]c1=S`, the “activity, negative = inhibition” value is -8.62%.

On to `CCN1CCN(Cc2cc(OC)c(OC)cc2[N+](=O)[O-])CC1`, for which the “activity, negative = inhibition” value is 16.1%.

On to `CC1=NN(c2ccc(S(=O)(=O)O)cc2C)C(=[OH+])[C@H]1N=Nc1cc(S(=O)(=O)O)ccc1C(=O)O.O.[Cr]`, for which the activity, negative = inhibition is 12.6% [at 11.4 µM].

As for `NS(=O)(=O)c1cc([C@@]2(O)NC(=O)c3ccccc32)ccc1Cl`, the activity, negative = inhibition result is “inactive”.

These data come from PubChem BioAssay AID1851 (National Center for Advancing Translational Sciences (NCATS), 2009).
